# The list is not random: actives were taken first. Their share in the collection is about 11%.
# MCF10A rereplic: induces DNA re-replication in MCF 10a normal breast cells; MCF 10A DNA re-replication, Hoechst nuclear intensity, 48 h; Potency, µM (highest dose often 46.1 µM), usual class: activators; 350,000 tested, 2.9% active; AID 624296; also: nearly all actives have a fitted effect of over 50% in size
# SW480 rereplic: induces DNA re-replication in SW480 colon adenocarcinoma cells. SW480 DNA re-replication, Hoechst DNA content imaging, 48 h. Potency, µM (top dose mostly 46.1 µM), hits mostly activators. 340,000 tested, 1.8% active. AID 624297; also: nearly all actives have a fitted effect of over 55% in size
#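 First, 250 cells per well were seeded. Next, compound or vehicle (23 nL) was pinned in, plates sat 48 hr at 37 C. Finally Hoechst was added for 40 min before fluorescence scanning.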
# IL1B secr inh: inflammasome signaling inhibition, IL-1 beta readout; THP-1 LPS/ATP IL-1B secretion, AlphaLISA, 16 h; active compounds read low; activity change, % at 57.5 µM; 360,000 tested, 4.7% active; in the data active = activity change below about -50%; inconclusive = mostly about -30% to -49%
#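 THP-1 cells pretreated 1 hr with compounds (up to 57.5 uM final), then stimulated with LPS (250 ng/mL final) plus ATP (1.25 mM final); secreted IL-1B measured by AlphaLISA after 16 hr, decreased signal indicating inhibition.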
# VP16 counter: counter-screen for ROR gamma inhibitors: Gal4-VP16 reporter; Drosophila S2 Gal4-VP16 UAS-luciferase, luminescence, 20 h; Potency, µM (doses to about 53.6 µM), hits mostly inhibitors; 310,000 tested, 3.5% active; AID 2546;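 also: Gal4-VP16 expression switched on by copper sulfate through the metallothionein promoter; nearly all actives have a fitted effect of over 50% in size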
# RORgamma inh: blocks mouse ROR gamma transcriptional activity. AID 2551. Potency, µM (highest dose often 53.6 µM), actives largely listed as inhibitors. 310,000 tested, 5.4% active. P51450. Drosophila S2 Gal4-RORgamma UAS-luciferase reporter, 20 h; also: nearly all actives have a fitted effect of over 60% in size
# Target sequence (P51450 whole entry, looked up, the tested form may be a part): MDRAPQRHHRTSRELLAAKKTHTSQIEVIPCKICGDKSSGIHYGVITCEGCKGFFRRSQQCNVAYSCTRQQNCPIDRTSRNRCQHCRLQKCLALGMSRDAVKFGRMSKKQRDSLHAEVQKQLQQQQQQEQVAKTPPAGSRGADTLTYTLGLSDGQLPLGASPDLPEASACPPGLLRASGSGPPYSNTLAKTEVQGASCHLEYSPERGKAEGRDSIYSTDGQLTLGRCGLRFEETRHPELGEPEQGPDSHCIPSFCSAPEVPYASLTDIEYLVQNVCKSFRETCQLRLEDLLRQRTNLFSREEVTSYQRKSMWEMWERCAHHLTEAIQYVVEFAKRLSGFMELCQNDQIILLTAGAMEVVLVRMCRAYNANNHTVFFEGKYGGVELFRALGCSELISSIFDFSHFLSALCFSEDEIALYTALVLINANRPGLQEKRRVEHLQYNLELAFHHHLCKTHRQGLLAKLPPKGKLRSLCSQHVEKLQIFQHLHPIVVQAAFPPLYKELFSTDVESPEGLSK
#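 Schneider cells (Drosophila), stable Gal4 DBD–ROR gamma + UAS-luc; 1 hr cmpd preincubation; Cu2+ induction 700 uM final; 20 hr ambient; luminescence.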
# Hits are given with their value; – = inactive; ? = inconclusive; · = no result shown; [ ] = remark or other dose. Unless noted, calls follow the shape of the dose curve; as a rule, active = well fitted curve in the direction sought with a large enough effect; inconclusive = small, poorly fitted or top-dose-only effect, or another doubt; inactive = no such curve, though single readings can be large; an effect the other way counts as inactive or inconclusive.
SMILES,MCF10A rereplic,SW480 rereplic,IL1B secr inh,VP16 counter,RORgamma inh
COc1ccc(NC(=O)CC(C)NCCCN2CCCC2=O)cc1 (centres undefined),–,–,–,–,–
COc1ccc(CCC(=O)c2c(O)cc(O[C@@H]3O[C@H](CO)[C@@H](O)[C@H](O)[C@H]3O[C@@H]3O[C@@H](C)[C@H](O)[C@@H](O)[C@H]3O)cc2O)cc1O,·,·,·,–,–
O=C(OCc1ccccc1)N1C=CCC[C@@H]1c1c(Cl)cccc1Br,·,·,–,·,·
O=C(Nc1cc(-c2ccccc2)nn1-c1c(Cl)cccc1Cl)c1ccc(F)cc1,14.6µM,–[9.22 µM],–,·,·
O=C(CCC(=O)Nc1cccc(Cl)c1)N/N=C/c1cc([N+](=O)[O-])ccc1O,–,?,–,?,11µM
Cc1cccc(CCN2C(N(C)C)=NC[C@@H]2Cc2ccccc2)c1,?,–,-59.2,·,·
COc1cc(C2C=C(C34CC5CC(CC(C5)C3)C4)NC(=S)N2)cc(OC)c1OC (centres undefined),–,?,–,0.794µM,1µM
Cc1ccc(-c2nc3ccccc3n2C(C)C(=O)NC(C)(C)C)cc1 (centres undefined),·,·,–,·,·
OCc1ccnc2c(O)cccc12,5.17µM,1.16µM,–,–,–
O=C(NCc1ccco1)Nc1ccc2nsnc2c1,?,?,-75.4,·,–[0.365 µM]
Cc1ccc(NC(=S)Nc2cccc3ccccc23)cc1,–,–,–,5.62µM,2µM
COc1ccc(C2=Nn3c(nnc3-c3ccccc3C)SC2)cc1,·,·,·,–,–
C=CCn1cnc2c(c1=O)c1nc3ccccc3nc1n2/N=C/c1ccccn1,–,–,-65,–,–[10 µM]
CN(C)c1ccc2c(c1)OC(N)=C(C#N)C2c1cccc(F)c1 (centres undefined),4.1µM,?,–,–,–
Cn1c(=S)n(/N=C/c2ccc3c(c2)OCO3)c2ccccc21,–,–,–,–,11µM
Cc1cc(N2CCCC2)ccc1/C=C1/C(=O)N(C)C(=S)N1C,–,15µM,–,–,–
Cn1c(=O)c(CCc2ccccc2)nc2cnc(N3CCNCC3)nc21,·,·,·,–,–
CS(=O)(=O)N1CCC2(CCCN(Cc3ccccc3)C2)CC1,·,·,·,–,–
CC(C)Cn1c(C(C)C)nc([N+](=O)[O-])c1S(=O)(=O)c1ccc(F)cc1,21µM,18µM,-89,?,11µM
CSC(=S)N/N=C/c1ccccc1,–,–,–,3.16µM,1.41µM
O=C(Nc1cccc(C(=O)NC2CC2)c1)c1ccc(Cl)c(S(=O)(=O)N2CCOCC2)c1,–,–,–,·,·
COc1ccc(-c2nnc3n2N=C(c2c(OC)cccc2OC)CS3)cc1OC,·,·,·,–,–
N#Cc1sc2nc(-c3ccccc3)cc(C(F)(F)F)c2c1N,–,2.9µM,–,–,–
CCn1nc(C(=O)NCCc2ccc3c(c2)OCCO3)c2ccccc2c1=O,–,–,–,·,·
N#C/C(=C\Nc1ccc(Cl)cn1)S(=O)(=O)c1ccccc1,–,–,–,–,–
Cc1c(Br)c([N+](=O)[O-])nn1CC(=O)NC1CCCCCC1,–,–,–,–,–
CCc1ccc2c(F)cccc2n1,·,·,–,·,·
CCc1ccc2[nH]c(C(=O)N(C)c3ccc(F)cc3F)cc2c1,–,–,–,–,–
CCNc1nc(NCc2ccccc2)nc(SCC(=O)Nc2ccccc2)n1,–,–,-50,–,?
CCCNC(=S)Nc1ccc(F)cc1F,–,–,–,–,?
